Source: the supplement of paper PMC10849652
Of roughly 7,900 targets only a part is listed; those with a hit were picked by preference. About 0.6% of all pairs of compound and target were hits. A number with no mark means an inactive call.

Assays:
Test in all cases: log2 fold change, soluble protein after heating vs DMSO (PISA); higher = thermal stabilisation; K562 cells, 10 uM, 30 min; active = over 0.2 and 3.5 SD of the protein, either way, in both replicates (recomputed)
[1] = compound: CC[C@@H]1C(=O)N(C)c2cnc(Nc3ccc(C(=O)NC4CCN(C)CC4)cc3OC)nc2N1C1CCCC1
Outline: (§1)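 K562 cells (2×10^6 cells/mL) were treated with 10 μM compound for 30 min, and aliquots were heated for 3 min over 48°C-58°C. Pooled aliquots were extracted in PBS with 0.5% NP-40 at 4°C, and the supernatant after 21,000xg for 90 min was measured by TMTpro 16plex LC-MS/MS with channel sums equalised. Reported thermal stability, relative to control samples and from duplicates, is a log2 fold change.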

volasertib = compound: CC[C@@H]1C(=O)N(C)c2cnc(Nc3ccc(C(=O)N[C@H]4CC[C@H](N5CCN(CC6CC6)CC5)CC4)cc3OC)nc2N1C(C)C [volasertib]
Outline: as §1

[2] = compound: CC[C@H](C)N1C=C(C2=C(C=C(C=C21)C3=CN=C(C=C3)N4CCNCC4)C(=O)NCC5=C(C=C(NC5=O)C)C)C
Outline: as §1

epoxomicin = compound: CC[C@H](C)[C@@H](C(=O)N[C@@H]([C@@H](C)O)C(=O)N[C@@H](CC(C)C)C(=O)[C@]1(CO1)C)NC(=O)[C@H]([C@@H](C)CC)N(C)C(=O)C [epoxomicin]
Outline: as §1

[3] = compound: CCn1c(C(=O)N(C2CC2)C2CC2)cc2c3c(ncn3C)c(Nc3cc(C)n(C)n3)nc21
Outline: as §1

[4] = compound: CCn1cc(-c2ccnc3[nH]c(-c4cccc(CN(C)C)c4)cc23)c(-c2ccc(NC(=O)N(C)C)cc2)n1
Outline: as §1

[5] = compound: CN(C)CC(=O)Nc1ccc2[nH]c(=O)c3ccccc3c2c1
Outline: as §1

rosiglitazone = compound: CN(CCOC1=CC=C(C=C1)C[C@H]2C(=O)NC(=O)S2)C3=CC=CC=N3 (racemic) [rosiglitazone]
Outline: as §1

[6] = compound: CN1C2=C(C3=C1C(=O)N(N=C3)CC4=CC(=CC=C4)N)SC(=C2)S(=O)C
Outline: as §1

[7] = compound: CN1CCC(CNc2ccc3ncc(-c4cccc(OC(F)(F)F)c4)n3n2)CC1
Outline: as §1

saracatinib = compound: CN1CCN(CCOc2cc(OC3CCOCC3)c3c(Nc4c(Cl)ccc5c4OCO5)ncnc3c2)CC1 [saracatinib]
Outline: as §1

sotrastaurin = compound: CN1CCN(c2nc(C3=C(c4c[nH]c5ccccc45)C(=O)NC3=O)c3ccccc3n2)CC1 [sotrastaurin]
Outline: as §1

alvocidib = compound: CN1CC[C@H](c2c(O)cc(O)c3c(=O)cc(-c4ccccc4Cl)oc23)[C@H](O)C1 [alvocidib]
Outline: as §1

Tubastatin A = compound: CN1CCc2c(c3ccccc3n2Cc2ccc(C(=O)NO)cc2)C1 [Tubastatin A]
Outline: as §1

[8] = compound: CNC(=O)C1=CC=CC=C1NC2=NC(=NC=C2Cl)NC3=C(C=C(C=C3)N4CCOCC4)OC
Outline: as §1

defactinib = compound: CNC(=O)c1ccc(Nc2ncc(C(F)(F)F)c(NCc3nccnc3N(C)S(C)(=O)=O)n2)cc1 [defactinib]
Outline: as §1

rucaparib = compound: CNCc1ccc(-c2[nH]c3cc(F)cc4c3c2CCNC4=O)cc1 [rucaparib]
Outline: as §1

[9] = compound: CNc1nc(-c2ccc3c(N)n[nH]c3c2)cc(N2C[C@@H](C(=O)NC3CCCCC3)CC[C@H]2C)n1
Outline: as §1

encorafenib = compound: COC(=O)N[C@@H](C)CNc1nccc(-c2cn(C(C)C)nc2-c2cc(Cl)cc(NS(C)(=O)=O)c2F)n1 [encorafenib]
Outline: as §1

[10] = compound: COC(=O)[C@H](CCSC)NC(=O)C1=C(C=C(C=C1)NC[C@H](CS)N)C2=CC=CC=C2
Outline: as §1

Sequence of UniProt Q16774 (Q16774 whole entry, looked up): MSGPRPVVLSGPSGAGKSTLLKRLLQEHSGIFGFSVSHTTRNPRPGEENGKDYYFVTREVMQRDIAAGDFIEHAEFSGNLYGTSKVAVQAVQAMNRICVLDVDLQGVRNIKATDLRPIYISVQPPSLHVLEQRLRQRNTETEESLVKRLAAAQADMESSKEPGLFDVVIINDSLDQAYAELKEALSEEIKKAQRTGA
Sequence of UniProt O94925 (O94925 whole entry, looked up): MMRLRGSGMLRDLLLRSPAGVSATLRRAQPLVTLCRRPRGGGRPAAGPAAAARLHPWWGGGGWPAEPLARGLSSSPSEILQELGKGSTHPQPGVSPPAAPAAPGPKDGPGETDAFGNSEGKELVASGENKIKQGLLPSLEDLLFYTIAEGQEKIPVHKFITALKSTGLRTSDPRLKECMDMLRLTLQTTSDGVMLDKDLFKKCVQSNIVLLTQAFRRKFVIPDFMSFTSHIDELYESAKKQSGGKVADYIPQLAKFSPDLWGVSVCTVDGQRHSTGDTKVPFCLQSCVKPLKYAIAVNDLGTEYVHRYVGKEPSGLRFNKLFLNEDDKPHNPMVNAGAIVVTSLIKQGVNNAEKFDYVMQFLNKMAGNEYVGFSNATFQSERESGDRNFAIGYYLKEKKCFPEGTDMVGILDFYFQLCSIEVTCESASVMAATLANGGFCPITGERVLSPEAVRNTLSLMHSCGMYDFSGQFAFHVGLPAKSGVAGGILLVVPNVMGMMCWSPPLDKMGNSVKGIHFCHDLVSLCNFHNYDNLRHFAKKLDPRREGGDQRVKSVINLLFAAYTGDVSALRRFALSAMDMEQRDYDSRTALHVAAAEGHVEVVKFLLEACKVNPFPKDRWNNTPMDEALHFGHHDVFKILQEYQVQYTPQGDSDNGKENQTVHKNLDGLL
Sequence of UniProt Q9Y5Q8 (Q9Y5Q8 whole entry, looked up): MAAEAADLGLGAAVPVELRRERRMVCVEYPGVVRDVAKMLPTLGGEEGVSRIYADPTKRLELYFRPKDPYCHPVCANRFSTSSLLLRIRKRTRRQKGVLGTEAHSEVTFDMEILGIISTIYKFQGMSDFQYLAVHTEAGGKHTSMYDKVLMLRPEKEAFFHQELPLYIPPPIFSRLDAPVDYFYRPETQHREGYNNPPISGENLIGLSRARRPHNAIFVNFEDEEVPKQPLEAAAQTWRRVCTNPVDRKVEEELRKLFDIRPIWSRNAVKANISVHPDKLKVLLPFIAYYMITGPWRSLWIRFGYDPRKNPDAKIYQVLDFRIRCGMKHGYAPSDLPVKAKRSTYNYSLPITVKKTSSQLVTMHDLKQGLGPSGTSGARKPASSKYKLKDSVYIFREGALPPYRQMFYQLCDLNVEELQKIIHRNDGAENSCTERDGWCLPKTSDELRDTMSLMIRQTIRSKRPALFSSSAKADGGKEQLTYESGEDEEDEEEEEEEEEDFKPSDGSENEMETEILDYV
Sequence of UniProt P48507 (P48507 whole entry, looked up): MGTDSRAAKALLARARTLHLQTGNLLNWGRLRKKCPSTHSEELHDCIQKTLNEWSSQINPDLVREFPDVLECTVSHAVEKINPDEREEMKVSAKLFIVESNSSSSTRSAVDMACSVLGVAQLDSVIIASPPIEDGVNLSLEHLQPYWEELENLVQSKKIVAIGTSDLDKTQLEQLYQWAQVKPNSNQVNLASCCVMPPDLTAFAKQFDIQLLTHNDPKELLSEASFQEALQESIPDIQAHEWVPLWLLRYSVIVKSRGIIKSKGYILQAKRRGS
Sequence of UniProt Q00403 (Q00403 whole entry, looked up): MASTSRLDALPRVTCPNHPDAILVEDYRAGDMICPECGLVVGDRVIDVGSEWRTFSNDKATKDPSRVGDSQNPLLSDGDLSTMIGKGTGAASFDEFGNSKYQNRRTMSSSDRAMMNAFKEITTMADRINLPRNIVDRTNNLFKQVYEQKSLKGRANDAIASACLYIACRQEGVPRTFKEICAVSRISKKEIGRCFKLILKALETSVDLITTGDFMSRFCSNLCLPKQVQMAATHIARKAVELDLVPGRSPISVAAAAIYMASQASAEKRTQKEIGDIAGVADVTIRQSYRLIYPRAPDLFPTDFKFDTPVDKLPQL
Sequence of UniProt Q7Z4Q2 (Q7Z4Q2 whole entry, looked up): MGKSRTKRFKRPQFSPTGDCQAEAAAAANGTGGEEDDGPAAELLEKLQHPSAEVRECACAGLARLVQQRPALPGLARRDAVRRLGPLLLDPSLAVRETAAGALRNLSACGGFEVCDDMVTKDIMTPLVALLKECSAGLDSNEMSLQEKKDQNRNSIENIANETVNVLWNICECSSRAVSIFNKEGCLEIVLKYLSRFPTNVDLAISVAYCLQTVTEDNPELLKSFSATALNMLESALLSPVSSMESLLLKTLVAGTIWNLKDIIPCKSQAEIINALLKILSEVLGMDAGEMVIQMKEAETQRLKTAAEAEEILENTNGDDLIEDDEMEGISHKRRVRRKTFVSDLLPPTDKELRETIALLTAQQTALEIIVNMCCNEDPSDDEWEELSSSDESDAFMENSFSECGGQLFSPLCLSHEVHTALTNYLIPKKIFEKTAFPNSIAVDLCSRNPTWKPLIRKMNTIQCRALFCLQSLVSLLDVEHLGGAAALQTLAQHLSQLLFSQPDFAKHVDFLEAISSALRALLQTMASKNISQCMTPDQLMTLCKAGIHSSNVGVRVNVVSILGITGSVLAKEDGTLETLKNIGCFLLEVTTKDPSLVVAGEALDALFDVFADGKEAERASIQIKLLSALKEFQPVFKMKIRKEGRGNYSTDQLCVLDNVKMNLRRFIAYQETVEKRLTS
Sequence of UniProt P15586 (P15586 whole entry, looked up): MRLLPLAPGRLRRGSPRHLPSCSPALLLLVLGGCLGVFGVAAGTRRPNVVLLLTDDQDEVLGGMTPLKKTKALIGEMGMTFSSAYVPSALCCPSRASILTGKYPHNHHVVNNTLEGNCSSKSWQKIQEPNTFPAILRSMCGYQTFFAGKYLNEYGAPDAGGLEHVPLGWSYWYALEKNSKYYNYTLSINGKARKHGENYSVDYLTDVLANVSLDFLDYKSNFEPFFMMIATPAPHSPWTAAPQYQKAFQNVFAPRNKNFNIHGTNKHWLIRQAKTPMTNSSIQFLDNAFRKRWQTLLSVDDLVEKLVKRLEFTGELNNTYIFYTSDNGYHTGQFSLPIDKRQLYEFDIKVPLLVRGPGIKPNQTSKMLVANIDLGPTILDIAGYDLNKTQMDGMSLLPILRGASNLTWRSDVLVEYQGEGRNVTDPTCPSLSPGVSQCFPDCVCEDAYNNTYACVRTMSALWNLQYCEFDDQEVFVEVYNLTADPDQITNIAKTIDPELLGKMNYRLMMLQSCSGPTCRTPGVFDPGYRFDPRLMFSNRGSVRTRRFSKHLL
Sequence of UniProt Q92947 (Q92947 whole entry, looked up): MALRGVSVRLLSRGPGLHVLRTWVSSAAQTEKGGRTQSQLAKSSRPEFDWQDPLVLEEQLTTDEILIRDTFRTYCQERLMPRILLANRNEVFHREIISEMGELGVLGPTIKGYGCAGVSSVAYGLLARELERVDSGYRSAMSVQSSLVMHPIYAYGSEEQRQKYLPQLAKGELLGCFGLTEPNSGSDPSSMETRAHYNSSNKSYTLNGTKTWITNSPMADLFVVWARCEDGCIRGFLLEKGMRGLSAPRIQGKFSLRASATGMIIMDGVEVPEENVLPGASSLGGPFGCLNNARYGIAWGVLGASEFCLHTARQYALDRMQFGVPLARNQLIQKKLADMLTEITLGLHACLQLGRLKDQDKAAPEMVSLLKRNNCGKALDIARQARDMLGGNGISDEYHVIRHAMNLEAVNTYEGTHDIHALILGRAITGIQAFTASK
Sequence of UniProt P62879 (P62879 whole entry, looked up): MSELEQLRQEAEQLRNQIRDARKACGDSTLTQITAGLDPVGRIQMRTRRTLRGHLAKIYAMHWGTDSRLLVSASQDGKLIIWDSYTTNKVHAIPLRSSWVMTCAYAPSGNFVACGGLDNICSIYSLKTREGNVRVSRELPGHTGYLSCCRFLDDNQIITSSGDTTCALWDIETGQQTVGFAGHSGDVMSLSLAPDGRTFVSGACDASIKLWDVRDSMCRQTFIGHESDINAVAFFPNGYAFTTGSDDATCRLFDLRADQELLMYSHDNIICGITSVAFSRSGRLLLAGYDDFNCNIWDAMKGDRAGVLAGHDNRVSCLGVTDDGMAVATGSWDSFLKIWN
Sequence of UniProt Q9P2H3 (Q9P2H3 whole entry, looked up): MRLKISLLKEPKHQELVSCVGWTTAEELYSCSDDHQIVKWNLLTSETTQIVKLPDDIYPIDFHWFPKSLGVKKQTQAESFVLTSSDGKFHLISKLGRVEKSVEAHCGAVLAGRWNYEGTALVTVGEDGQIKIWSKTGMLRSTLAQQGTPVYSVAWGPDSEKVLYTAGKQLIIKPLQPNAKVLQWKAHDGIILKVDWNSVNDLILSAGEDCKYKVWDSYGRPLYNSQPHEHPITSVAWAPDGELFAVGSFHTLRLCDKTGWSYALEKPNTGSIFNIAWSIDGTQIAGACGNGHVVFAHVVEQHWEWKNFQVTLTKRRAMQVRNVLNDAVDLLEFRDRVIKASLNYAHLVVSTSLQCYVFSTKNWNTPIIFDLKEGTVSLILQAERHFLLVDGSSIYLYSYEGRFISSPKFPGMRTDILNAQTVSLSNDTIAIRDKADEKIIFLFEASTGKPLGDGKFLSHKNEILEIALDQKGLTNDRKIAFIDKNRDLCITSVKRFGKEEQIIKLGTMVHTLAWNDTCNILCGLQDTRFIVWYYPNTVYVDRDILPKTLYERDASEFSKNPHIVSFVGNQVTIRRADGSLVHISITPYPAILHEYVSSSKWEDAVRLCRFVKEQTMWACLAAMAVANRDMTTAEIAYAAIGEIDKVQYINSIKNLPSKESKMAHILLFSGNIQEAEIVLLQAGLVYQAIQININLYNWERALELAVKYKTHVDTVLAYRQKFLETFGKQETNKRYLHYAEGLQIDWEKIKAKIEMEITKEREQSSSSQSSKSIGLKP
Sequence of UniProt P60520 (P60520 whole entry, looked up): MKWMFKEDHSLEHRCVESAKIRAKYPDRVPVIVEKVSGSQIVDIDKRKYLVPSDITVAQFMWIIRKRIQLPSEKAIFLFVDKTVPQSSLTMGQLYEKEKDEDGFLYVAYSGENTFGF

| Target | log2 fold change [1] | log2 fold change (volasertib) | log2 fold change [2] | log2 fold change (epoxomicin) | log2 fold change [3] | log2 fold change [4] | log2 fold change [5] | log2 fold change (rosiglitazone) | log2 fold change [6] | log2 fold change [7] | log2 fold change (saracatinib) | log2 fold change (sotrastaurin) | log2 fold change (alvocidib) | log2 fold change (Tubastatin A) | log2 fold change [8] | log2 fold change (defactinib) | log2 fold change (rucaparib) | log2 fold change [9] | log2 fold change (encorafenib) | log2 fold change [10] |
| --- | --- | --- | --- | --- | --- | --- | --- | --- | --- | --- | --- | --- | --- | --- | --- | --- | --- | --- | --- | --- |
| HEATR3 (UniProt Q7Z4Q2) | -0.308 | -0.36 (active) | 0.033 | 0.039 | -0.051 | 0.276 | 0.058 | 0.059 | 0.007 | -0.34 | -0.045 | -0.167 | -0.128 | 0.109 | -0.054 | -0.048 | 0.081 | -0.006 | -0.028 | -0.006 |
| IFT80 isoform 3 (UniProt Q9P2H3) | 0.039 | -0.232 (active) | 0.072 | 0.053 | 0.008 | -0.09 | 0.095 | 0.028 | -0.084 | -0.157 | -0.016 | 0.029 | -0.091 | 0.094 | 0.01 | -0.023 | 0.029 | -0.007 | 0.056 | 0.014 |
| GCDH (UniProt Q92947) | -0.029 | 0.039 | -0.003 | 0.024 | -0.021 | -0.051 | 0.008 | 0.013 | -0.048 | 0.072 | 0.035 | 0.07 | 0 | 0.004 | -0.054 | -0.012 | 0.045 | 0.009 | -0.047 | 0.008 |
| GPAT4 (UniProt Q86UL3) | -0.042 | -0.046 | -0.036 | 0.063 | -0.01 | -0.039 | 0.029 | 0.008 | -0.063 | 0.143 | 0.042 | 0.046 | -0.046 | -0.039 | 0.04 | -0.017 | 0.055 | -0.069 | -0.021 | 0.031 |
| GDI1 (UniProt P31150) | 0.018 | 0.113 | 0.025 | 0.022 | -0.031 | -0.068 | -0.015 | 0.027 | -0.082 | 0.008 | 0.017 | 0.012 | -0.067 | -0.025 | 0.012 | -0.046 | -0.042 | -0.015 | 0.006 | 0.009 |
| GALNT2 (UniProt Q10471) | -0.082 | -0.377 (active) | 0.027 | -0.004 | 0.003 | -0.034 | -0.021 | 0.027 | -0.079 | -0.077 | -0.025 | 0.005 | -0.012 | 0.013 | 0.004 | 0.023 | -0.046 | -0.015 | 0.036 | -0.017 |
| GUK1 isoform 2 (UniProt Q16774) | -0.116 | 0.081 | 0.097 | 0.12 | -0.151 | -0.167 | 0.049 | 0.158 | 0 | 0.071 | 0.001 | -0.223 | -0.092 | 0.064 | 0.027 | -0.162 | 0.175 | 0.026 | -0.079 | 0 |
| GLS isoform 3 (UniProt O94925) | -0.172 | -0.699 (active) | 0.126 | 0.152 | -0.017 | -0.055 | 0.069 | 0.046 | -0.039 | -0.364 | -0.025 | -0.027 | -0.246 | 0.14 | -0.025 | -0.139 | -0.045 | -0.063 | 0.039 | 0 |
| GCLM (UniProt P48507) | -0.183 | -0.41 (active) | 0.058 | 0.03 | -0.049 | -0.046 | 0.042 | 0.082 | 0.03 | -0.112 | 0.012 | -0.055 | -0.126 | 0.061 | 0.155 | -0.151 | 0.033 | -0.045 | 0.048 | -0.042 |
| GABARAPL2 (UniProt P60520) | -0.29 (active) | -0.182 | 0.041 | 0.027 | 0.007 | -0.049 | -0.017 | 0.099 | -0.07 | -0.099 | 0.021 | 0.047 | -0.008 | 0.045 | 0.011 | -0.019 | -0.111 | -0.013 | -0.02 | -0.009 |
| GTF2B (UniProt Q00403) | -0.076 | -0.323 (active) | 0.091 | 0.096 | -0.04 | -0.015 | 0.147 | 0.083 | -0.002 | -0.193 | -0.155 | -0.103 | -0.22 | 0.135 | -0.013 | -0.144 | -0.017 | 0.026 | 0.023 | -0.01 |
| GTF3C5 isoform 3 (UniProt Q9Y5Q8) | -0.188 | -0.157 | 0.213 | -0.011 | 0.029 | -0.034 | 0.078 | 0.017 | -0.025 | 0.03 | 0.024 | -0.148 | 0.036 | 0.068 | -0.02 | -0.069 | -0.173 | 0.056 | 0.085 | -0.021 |
| GEMIN5 (UniProt Q8TEQ6) | -0.122 | -0.438 (active) | 0.034 | -0.014 | -0.007 | 0.042 | 0.015 | 0.046 | 0.019 | -0.094 | -0.014 | -0.035 | -0.192 | -0.053 | -0.02 | -0.216 (active) | 0.026 | 0.025 | 0.061 | -0.019 |
| GNB2 (UniProt P62879) | 0.122 | 0.103 | 0.003 | 0.046 | -0.01 | -0.023 | -0.042 | -0.01 | -0.079 | 0.3 (active) | -0.033 | 0.019 | 0.001 | 0.015 | -0.002 | -0.028 | -0.004 | 0.039 | 0.005 | -0.065 |
| GNS (UniProt P15586) | -0.272 (active) | -0.181 | -0.045 | -0.012 | 0.018 | -0.003 | -0.007 | -0.005 | -0.016 | -0.408 (active) | 0.014 | 0.041 | -0.022 | -0.012 | -0.007 | -0.011 | 0 | -0.034 | 0.009 | -0.009 |
